Measurements as given in PubChem BioAssay (NCATS).
Inconclusive results are not listed. Activity calls are given as the source filed them. The call rests on the fitted dose curve; in most records, active means well fitted inhibition curve with a large enough effect in the main read-out, with a control signal flat (not every such curve was filed as active); inconclusive means small, poorly fitted or top-dose-only effect, or effect the other way, or a change in a side signal; inactive means no such curve, though single readings can be large or run the other way.

Test: Nrf2 qHTS screen for inhibitors: Validation (AID 493153)
Settings: A549 ARE-Fluc reporter, 18-24 h; Potency: luciferase luminescence; viability change: measured here: cytotoxicity max response; luciferase luminescence, at 46.1 µM (top of the series)
Excerpt: NIH Molecular Libraries Probe Production Network [MLPCN] NIH Chemical Genomics Center [NCGC] MLPCN Grant: R03-MH092170-01 Assay Provider: Shyam Biswal, Johns Hopkins University Assay Overview: Nrf2 is a transcription factor that maintains cellular redox homoestasis and protects cells from xenobiotics. Nrf2 binds to the antioxidant response element (ARE) to induce gene expression of a broad spectrum of genes that encode for antioxidants. […] Finding a small molecule that act as an inhibitor of Nrf2 function would represent a novel therapeutic target that could lead to improvement in survival of patients undergoing chemo- and/or radio- therapy. 1. Shibata, T., et al., Genetic Alteration of Keap1 Confers Constitutive Nrf2 Activation and Resistance to Chemotherapy in Gallbladder Cancer. Gastroenterology, 2008. 2. Sjoblom, T., et al., The consensus coding sequences of human breast and colorectal cancers. Science, 2006. 314(5797): p. 268-74.
Assay Protocol Summary: A concentration-response assay was performed with A549 ARE_Fluc cells which are suspended in 5% FBS OPTI-MEM. Five uL were dispensed into 1536-well white TC-treated plate using the Kalypsys dispenser to achieve a density of 5000 cells/well in all columns except column 1. The plate is incubated at 37deg C at 5% CO2 for 2 hours before 23 nL of compounds are added with the Kalypsys pin tool equipped with a 1,536-pin array containing 10-nL slotted pins (FP1S10, 0.457-mm diameter, 50.8 mm long; V&P Scientific). The control compounds Budesonide and Staurosporine are both added at a concentration of 2mM and Budesonide is also added as a 1:10 titration, starting at 200uM, to achieve dose-response. After an 18-24 hour incubation at 37deg C at 5% CO2, 5ul of medium is added to column 1. Afterwards 1ul of 5x of CellTiter-Fluor (Promega) is added to every well. The plate is then incubated at 37deg C at 5% CO2 for 30 minutes before they are read on the ViewLux (Perkin Elmer) for a fluorescent read Ex=405(10)/Em=525(10) for a 3 second exposure, 2x binning, and high gain. Then 3 uL of 3x BugLite is dispensed into all wells and the plate is incubated at ambient room temperature for 15 minutes. Afterwards another ViewLux read is performed using the clear filter to get a luminescent read with the settings of 40 second exposure, 2x binning, and high gain. Cytotoxicity is assessed through the first fluorescent read and then biochemical activity against Nrf2 is measured in the luminescent read.
Potency means the concentration at half of the fitted maximal effect.

Compound	Potency	viability change [%]
CCCN1CCc2cc(O)cc3c2[C@H]1Cc1ccc(O)c(O)c1-3	inactive	-6.67
NCC(O)c1cc(O)c(O)cc1F (stereo not given)	inactive	-0.467
C[C@@H]1O[C@H](C[N+](C)(C)C)CS1	inactive	8.63
CCCn1c(=O)c2[nH]c(C3CCCC3)nc2n(CCCOC(=O)c2ccc(S(=O)(=O)F)cc2)c1=O	inactive	-2.37
Nc1ccc(CCN2CCN(c3cccc(C(F)(F)F)c3)CC2)cc1	inactive	0.0372
COc1ccc(OC)c(C(O)C(C)N)c1 (stereo not given)	inactive	-6.5
c1ccc2c(N3CCNCC3)cccc2c1	inactive	3.18
CCS(=O)(=O)Nc1cccc(C(=C2CCCCC2)c2cnc[nH]2)c1	inactive	1.78
C[C@]12Cc3cn4c(nc3C=C1CCC1C2CC[C@@]2(C)[C@H]1CC[C@@]2(O)C#N)nc1ccccc14 (stereo not given in full)	13 µM (active)	-1.99
NCCc1ccc(S(=O)(=O)F)cc1	inactive	-2.23
N[C@@H](Cn1oc(=O)[nH]c1=O)C(=O)O	inactive	-3.31
CC(=O)OCC1=C(C(=O)O)N2C(=O)[C@@H](NC(=O)CCC[C@@H](N)C(=O)O)[C@H]2SC1	inactive	1.57
NNC(N)=O	inactive	-0.697
CN1CCc2cc(O)cc3c2[C@H]1Cc1ccc(O)c(O)c1-3	inactive	-1.2
Clc1cc(I)cc(Cl)c1NC1=NCCN1	inactive	9.07
CP(=O)(O)C1=CCNCC1	inactive	-3.56
COc1ccc2c(c1O)-c1cccc3c1[C@@H](C2)N(C)CC3	inactive	-4.97
CC(C)(C)c1o[nH]c(=O)c1CC(N)C(=O)O (stereo not given)	inactive	8
O=C1CC[C@@]2(O)C3Cc4ccc(O)c5c4C2(CCN3CC2CC2)[C@H]1O5 (stereo not given in full)	inactive	-12.7
CC(N)[C@H](O)c1ccc(O)c(O)c1 (stereo not given in full)	inactive	-3.08
